In PubChem BioAssay (NCI):
“And” between values parts separate entries of the source, which are not always exact repeats. Identical values can stand only once. About 83,000 compounds went through this panel and 20% of them were active in at least one assay; those are over-represented in the sample as a whole.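 Interpretation: 100, growth as untreated; towards 0, rising growth inhibition; 0, no net growth; 0 to -100, cell death. Compounds scoring below 10 were considered active.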 The source made the active and inactive calls.

Assays:
Assay in all cases: NCI-60 one-dose screen, 48 h (100 = growth as untreated, 0 = no growth, -100 = all killed)
BT-549 breast = conditions: 10 µM unless noted
MDA-MB-435 melanoma = conditions: 10 µM unless noted
SW-620 colon = conditions: 10 µM unless noted
MCF7 breast = conditions: 10 µM
HCT-116 colon = conditions: 10 µM unless noted
HCC-2998 colon = conditions: 10 µM unless noted
KM12 colon = conditions: 10 µM unless noted

Row | Compound | growth (BT-549 breast) | growth (MDA-MB-435 melanoma) | growth (SW-620 colon) | growth (MCF7 breast) | growth (HCT-116 colon) | growth (HCC-2998 colon) | growth (KM12 colon)
1 | O=C1C2=C(Nc3cc([N+](=O)[O-])ccc3N2)OC1c1c2ccccc2cc2ccccc12 (stereo not given) | 23.3% (inactive) | 73% (inactive) | 21.8% (inactive) | 22.3% (inactive) | 15.5% (inactive) | 72.6% (inactive) | 16.7% (inactive)
2 | Cn1c2c(c3ccccc31)CCN1C[C@@H]3CCCC[C@H]3C[C@@H]21 | 22.5% (inactive) | -53.4% (active) | 13.5% (inactive) | 13.9% (inactive) | -10.1% (active) | -4.34% (active) | -32.3% (active)
3 | CCC1OC(OC)C=CC1=O (stereo not given) | 88.8% (inactive) | 98.6% (inactive) | 100% (inactive) | 89.9% (inactive) | 96.5% (inactive) | 122% (inactive) | 99.7% (inactive)
4 | CCOC(=O)/C=C/c1ccc([N+](=O)[O-])o1 | 62.7% (inactive) | 44% (inactive) | 8.72% (active) | 25.5% (inactive) | -54.3% (active) | 95.7% (inactive) | 87.4% (inactive)
5 | CC(=O)Nc1cccc2cc(O)ccc12 | 118% (inactive) and 145% (inactive) and 94.5% (inactive) | 107% (inactive) and 117% (inactive) and 103% (inactive) | 104% (inactive) and 92% (inactive) and 98.7% (inactive) | 99.3% (inactive) and 99.8% (inactive) and 91.6% (inactive) | 85.9% (inactive) and 103% (inactive) and 91.2% (inactive) | 115% (inactive) and 108% (inactive) and 95% (inactive) | 110% (inactive) and 90.7% (inactive) and 103% (inactive)
